# Bioassay records as filed in PubChem BioAssay.
# PPC-1+TRAIL kill = kills PPC-1 cancer cells in the presence of TRAIL; PPC-1 cells + TRAIL, ATPLite viability luminescence; cell killing (% activity), % at 4 µM or 5 µM; actives 0.41% (n = 220,000); AID 1443;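 active means cell killing above 50% in the first pass at 4 µM, then a duplicate retest at 5 µM averaging 50% or more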;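 further: plate controls were cells with TRAIL plus DMSO for no effect and medium-only wells lacking cells for full effect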
# TRAIL sens C8 = sensitizes caspase-8 expressing cells to TRAIL. NB7+C8 cells + TRAIL, ATPlite viability luminescence. inhibition (viability loss, TRAIL sensitization), % at 10 µM. actives 1% (n = 360,000). AID 624354;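 active means compounds causing at least 50% loss of cell viability in the single-dose screen, relative to plate controls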
# SENP7 block = blocks the human protease SENP7 | recombinant SENP7, Z-RLRGG-aminoluciferin luminescence, 40 min | inhibition, % at 5 µM | actives 1.5% (n = 330,000);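 active means inhibition above about 50% at the single test dose, limit read from the data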;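 further: plate controls were DMSO with enzyme for no effect and no enzyme buffer wells for full effect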
# Target sequence (Q9BQF6 706-1050 limits assumed): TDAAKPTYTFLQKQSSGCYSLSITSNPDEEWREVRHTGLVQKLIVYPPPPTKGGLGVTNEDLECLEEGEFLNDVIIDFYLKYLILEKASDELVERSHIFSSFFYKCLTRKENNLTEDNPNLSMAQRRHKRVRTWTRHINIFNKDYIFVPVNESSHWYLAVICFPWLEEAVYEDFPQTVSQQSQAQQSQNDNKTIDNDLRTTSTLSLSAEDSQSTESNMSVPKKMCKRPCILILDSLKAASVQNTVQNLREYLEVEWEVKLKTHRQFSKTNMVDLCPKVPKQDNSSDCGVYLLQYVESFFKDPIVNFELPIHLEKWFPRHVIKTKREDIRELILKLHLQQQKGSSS
# SENP8 block-1 = blocks human SENP8 cleavage of Nedd8 substrate | Q96LD8 | recombinant SENP8, Nedd8 substrate fluorescence | inhibition, % at 20 µM | actives 0.64% (n = 360,000); in the data active means inhibition mostly above about 40%, no sharp cut-off; inactive means mostly below about 27%
# Target sequence (Q96LD8 whole entry, looked up): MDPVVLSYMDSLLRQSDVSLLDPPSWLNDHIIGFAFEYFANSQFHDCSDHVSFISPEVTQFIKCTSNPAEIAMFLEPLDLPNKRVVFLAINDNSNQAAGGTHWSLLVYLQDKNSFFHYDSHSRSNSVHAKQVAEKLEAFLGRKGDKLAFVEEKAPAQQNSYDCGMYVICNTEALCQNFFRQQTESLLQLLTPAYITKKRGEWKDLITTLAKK
# SENP6 block = blocks the human protease SENP6; Q9GZR1; Recombinant SENP6 catalytic domain, aminoluciferin luminescence; inhibition, % at 10 µM; actives 1.8% (n = 330,000); AID 2599;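 active means inhibition above about 50% at the single tested dose, limit read from the data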;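 further: plate controls were DMSO wells with enzyme for no effect and DMSO wells lacking enzyme for full effect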
# SENP8 block-2 = blocks the human protease SENP8; Q96LD8; purified SENP8, Z-RLRGG-aminoluciferin cleavage, luminescence; inhibition, % at 10 µM; actives 1.2% (n = 330,000); AID 2540; in the data active means inhibition above about 50%
# SENP8 inh conf = confirmation of human SENP8 protease inhibitors; shares compounds with SENP8 block-1; purified SENP8, Nedd8-AMC/pro-Nedd8 cleavage fluorescence, 30 min; inhibition, % at 25 µM; actives 15% (n = 1,400); AID 624319; in the data active means inhibition mostly above about 39%, no sharp cut-off; inactive means mostly below about 34%
# An asterisk follows results filed as active; i = inactive; . = no result shown. An excerpt weighted towards active compounds, which were near 3% of everything screened.
SMILES,PPC-1+TRAIL kill,TRAIL sens C8,SENP7 block,SENP8 block-1,SENP6 block,SENP8 block-2,SENP8 inh conf
COc1ccc(OC)c(S(=O)(=O)N(C)CC(=O)N2CCc3ccccc3C2)c1,25,-8,11,58*,31,1,71*
CC(C)[C@@H](C(=O)NCC1CCCO1)N1C(=O)N2CCc3c([nH]c4ccccc34)[C@@]2(C)C1=O (some centres undefined),.,-12,-20,51*,-8,-10,13
O=C(COC(=O)c1cc(-c2ccccc2)nc2ccccc12)Nc1ccc2c(c1)OCO2,19,-1,0,-7,-3,-3,.
Cc1cccn2c1nc(=S)n2C(=O)c1ccco1,28,41,.,-10,.,.,.
Cc1ccc(Cl)cc1NS(=O)(=O)c1ccccc1,.,-14,.,0,.,.,.
COc1ccc(Br)cc1CNc1ccc2[nH]c(=O)[nH]c2c1,-8,2,8,-61,-15,-1,.
COc1ccc(Br)cc1C1CC(=O)N2CN(Cc3ccccc3)CSC2=C1C#N (centres undefined),-3,-11,19,68*,16,31,1
Cc1cccc(C(=O)O/N=C/c2c(Cl)n(C)c3ccccc23)c1,-4,8,4,0,-3,-5,.
CCCn1cc(CN2CCC(n3nccc3NC(=O)C(OC)c3ccccc3)CC2)c(C)n1 (centres undefined),.,10,12,6,-9,-6,.
COc1cccc(-c2cc(CNC(=O)[C@H]3O[C@@H](n4cnc5c(N)ncnc54)[C@H](O)[C@@H]3O)no2)c1,.,-26,.,31,.,.,.
Cc1[nH]n(-c2ccccc2)c(=O)c1S(=O)(=O)c1ccccc1,2,9,3,71*,-5,0,43*
O=C(COC(=O)c1cc(S(=O)(=O)N2CCOCC2)ccc1Cl)Nc1ccc2c(c1)OCO2,-1,-5,4,45*,-7,-2,11
COc1cccc(-c2nnc(NC(=O)c3ccco3)s2)c1,.,19,9,-233,30,17,.
NC(=O)c1ccc(N=C2C(=O)Nc3ccc([N+](=O)[O-])cc32)cc1,17,-1,-3,86*,33,7,100*
COc1ccc(NCc2nnc(SCC(=O)N3CCCc4ccccc43)n2C)cc1,9,-1,-11,60*,11,-5,17
Cc1cccc(Nc2nc(N3CCN(C)CC3)nc(N)c2[N+](=O)[O-])c1,19,-3,-7,40*,-25,-10,3
O=C(NC(=S)Nc1ccccc1OC(F)F)c1ccc2c(c1)OCO2,.,7,7,-3,4,4,.
CCOc1ccc(NC(=O)C2CC(=O)N(CCc3ccc(OC)c(OC)c3)C2)cc1OCC (centres undefined),.,-21,-3,16,-2,-17,.
Cc1cc(C)nc(N2N=C(C(C)(C)C)CC2=O)n1,-8,-8,-3,63*,8,0,76*
c1cn2c(-c3ccc(N4CCOCC4)cc3)cncc2n1,.,-6,.,i,.,.,.
Cc1ccc(-n2cnc(N)c2C(=O)c2cccc([N+](=O)[O-])c2)cc1,5,1,2,55*,-4,4,12
CCOC(=O)Cn1c(O)c(N=NC(=O)OC)c2ccccc21,-5,-1,5,28,-9,4,.
CC1CCCN(c2cc(N(C)CCO)c([N+](=O)[O-])c3nonc23)C1 (centres undefined),11,3,1,49*,-6,1,1
Cc1ccc(-n2c(SCC(=O)Nc3ccc(Cl)cc3)nc(O)cc2=O)cc1,.,12,11,8,-13,-1,.
Cc1[nH][nH]c(=O)c1C(c1c(C)[nH][nH]c1=O)c1cn(Cc2ccccc2Cl)c2ccccc12,16,-1,.,79*,.,.,73*
SMILES,PPC-1+TRAIL kill,TRAIL sens C8,SENP7 block,SENP8 block-1,SENP6 block,SENP8 block-2,SENP8 inh conf
CN(C)CCN(C(=O)c1ccc(N2C(=O)CCC2=O)cc1)c1nc2cc3c(cc2s1)OCO3,-5,8,6,59*,-5,4,48*
CCN(CC)C(c1ccc(F)cc1)c1nnnn1CC1CCCO1 (centres undefined),2,3,0,45*,-1,7,-13
N#CC(C(=O)c1ccccc1)=C1SCCS1,1,-12,3,42*,7,-2,9
CN(C(=O)C1CCCC1)C1CCS(=O)(=O)C1 (centres undefined),.,-8,-1,21,1,-7,.
CCNc1ccc(C(=O)OCC(=O)NC(C)c2ccccc2)cc1[N+](=O)[O-] (centres undefined),11,8,-2,40*,-6,-7,4
OCCCCCNc1ncnc2ccccc12,12,-3,9,-138,-9,-4,.
COc1cc(NC(=O)c2ccc([N+](=O)[O-])o2)ccc1NC(=O)c1ccco1,.,34,7,44*,6,3,16
COc1ccc(-c2cc3nnc(-c4ccccc4)nc3s2)cc1,9,37,4,-2,-6,43,.
Cc1ccc(C(=O)NCc2ccccn2)c(Cl)c1,16,7,-5,41*,3,-6,22
Cc1nn(Cc2ccc(Cl)cc2Cl)c(C)c1NC(=O)Cn1nc([N+](=O)[O-])c(Cl)c1C,38,23,6,54*,-2,-2,8
CCOC(=O)C1(C)CCCN1C(=O)c1ccc(OC)c(OC)c1 (centres undefined),.,-7,.,8,.,.,.
Cn1c(=O)c2c(nc(OC3CCCC3)n2C)n(C)c1=O,.,27,.,1,.,.,.
Cc1ccc(S(=O)(=O)N(CC(=O)Nc2ccc(Cl)c([N+](=O)[O-])c2)C2CCCCC2)cc1,-1,4,10,45*,0,2,18
COc1ccc(NC(=O)c2ccccc2NC(=O)c2cccs2)cc1,.,2,-3,12,-12,-8,.
Cc1cccc(NC(=O)c2nc[nH]c2C(=O)N2CCC(C)CC2)c1,.,-7,3,-7,-6,0,.
COc1cc(/C=N/Nc2snc(SC)c2C#N)cc(OC)c1OC,23,38,0,-386,8,-3,.
O=C(CN1CCN(C(=O)N2CCOCC2)CC1)Nc1ccc(Br)cc1,14,-3,4,41*,-12,-7,12
CN1CCN(c2ccc(NC(=O)c3ccc([N+](=O)[O-])o3)cc2Cl)CC1,.,43,0,33,-20,-23,.
O=[N+]([O-])c1c(Nc2ccccc2O)cc(Cl)c2nonc12,.,71*,-5,42*,12,-4,12
CCCCC(=O)c1ccc(O)cc1,-7,-1,-2,16,-16,-12,.
